The values that follow come from PubChem BioAssay (NCI).

Compounds without any hit were thinned out: in the full panel of roughly 83,000, 20% have a hit.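 For each line, cells grew in 96-well plates with the test compound present at a single concentration for 48 hours.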 A number with no mark means an inactive call. Active and inactive are the calls of the source. Rule for the calls: active = growth percent below 10; inactive = the rest.

Holding throughout (assay): NCI-60 one-dose screen, 48 h (100 = growth as untreated, 0 = no growth, -100 = all killed)
In assay [1] the test system is NCI-H226 lung. To be noted: 10 µM unless noted.
Assay [2] concerns NCI-H322M lung. To be noted: 10 µM unless noted.
For assay [3], the system named is NCI-H522 lung. To be noted: 10 µM unless noted.
The subject of assay [4] is COLO 205 colon. To be noted: 10 µM.
The test system of assay [5] is MALME-3M melanoma. To be noted: 10 µM unless noted.
In assay [6] the test system is HT29 colon. To be noted: 10 µM unless noted.
Assay [7] concerns PC-3 prostate. To be noted: 10 µM unless noted.
In assay [8] the test system is SK-MEL-5 melanoma. To be noted: 10 µM unless noted.
In assay [9] the test system is EKVX NSCLC. To be noted: 10 µM unless noted.
The subject of assay [10] is CAKI-1 renal. To be noted: 10 µM unless noted.
For assay [11], the system named is CCRF-CEM leukemia. To be noted: 10 µM unless noted.
The subject of assay [12] is OVCAR-5 ovarian. To be noted: 10 µM unless noted.
Assay [13] has as its system IGROV1 ovarian. To be noted: 10 µM.
In assay [14] the test system is HS 578T breast. To be noted: 10 µM unless noted.
Assay [15] deals with MCF7 breast. To be noted: 10 µM unless noted.
Assay [16] has as its system SNB-75 CNS. To be noted: 10 µM unless noted.
For assay [17], the system named is OVCAR-3 ovarian. To be noted: 10 µM unless noted.
In assay [18] the test system is RPMI-8226 leukemia. To be noted: 10 µM unless noted.
Assay [19] relates to HOP-92 NSCLC. To be noted: 10 µM unless noted.

With `CC1CC=CCC12C(=O)NC(=S)NC2=O` (configuration not stated), the growth was 102% in assay [1]; 118% in [2]; 101% in assay [3]; 122% in [4]; 105% in assay [5]; 107% in assay [6]. For the same compound, the growth in assay [7] is 98.4%; in assay [8] it was 103%; in assay [9], 95.9%; in assay [10], 96.6%; in [11], 82.6%; in assay [12] it was 103%. In addition, the growth was 117% in assay [13], 102% in assay [14] and 105% in [15].

For `CCC(/C=C(C)/C=C/C(=O)c1c(O)c(-c2ccc(O)cc2)c[nH]c1=O)CO` (configuration not stated), the growth was 106% in assay [1]; 96% in assay [2]; 124% in assay [4]; 107% in [6]; 91.3% in assay [16]; 99.9% in assay [8]. The growth is 89.2% in [9]; 81.8% in [10]; 7.28% (active) in assay [11]; 41.8% in assay [17]; 83.8% in [14]; 88.7% in [15].

Take `CCC1CN1P(=O)(OCCOC)N1CC1CC` (configuration not stated): the growth was 109% in assay [1]; 101% in assay [2]; 119% in [4]; 110% in [5]; 104% in assay [6]; 92.9% in [16]. Also, the growth in assay [7] was 98.2%; in assay [8] it was 109%; in assay [18], 105%; in assay [13], 111%; in assay [14], 114%.

With `Cc1cc(N(CCCl)CCCl)ccc1C=Nc1ccc2ccccc2c1`, the growth in [1] was -49.7% (active); in [2] it was 103%; in assay [4], 87.4%; in [5] it was 84.9%; in [6] it was 92%; in assay [16], 72%. Further, the growth in assay [7] was 77.2%; in [8] it was 74.6%; in assay [11], 55.3%; in assay [18] it was 78.8%; in assay [12] it was 24.4%; in assay [13] it was 63%. The growth is 85.7% in [17] and 40% in assay [15].

On to `CC(C)(C)NCC(O)c1ccccc1Cl` (configuration not stated), for which the growth was 45% in [1]; 28.3% in [2]; 5.34% (active) in assay [4]; 35.8% in assay [5]; 2.91% (active) in [6]; -24.4% (active) in [16]. Moreover, the growth in assay [9] was 53.6%; in assay [10], 54.6%; in assay [18], 6.19% (active); in assay [13] it was 45.5%; in assay [17], -25.7% (active); in assay [14], 3.29% (active).

As for `CC1(C)N=C(N)N=C(N)N1c1ccc(OCCCCNC(=O)Nc2cccc(S(=O)(=O)F)c2)c(Cl)c1`, the growth in assay [1] was 69.4%; in assay [2] it was 57.6%; in [4] it was 50.4%; in assay [5], 56.5%; in [6], 14.4%; in [16] it was 74.8%. Besides, the growth is 5.73% (active) in [7]; 25.9% in assay [8]; 96.6% in [10]; 23.6% in assay [11]; 38.1% in [18]; 32.5% in assay [12]. The growth is 37.9% in [13] and 82.3% in assay [17].

As to `FC(F)=C(F)c1ccccc1`, the growth in [1] is 113%; in [2], 104%; in assay [4], 104%; in assay [5], 101%; in [16] it was 88.8%; in [7] it was 104%. Further, the growth in assay [8] was 105%; in [10] it was 109%; in assay [11] it was 80.3%; in assay [18], 97.5%; in assay [12], 112%; in [13], 99%. For the same compound, the growth is 114% in assay [17] and 96.9% in assay [15].

With `Cc1ccc2oc(=O)c3c(c2c1)OC(N)=C(C#N)C3c1ccco1` (configuration not stated), the growth in assay [1] was 91.9%; in assay [2], 98.8%; in assay [19], 102%; in assay [3] it was 91.6%; in assay [5] it was 99%; in [6], 108%. In addition, the growth in assay [16] is 96.2%; in [7], 95.9%; in assay [8] it was 101%; in assay [9], 94.9%; in assay [10], 91.3%; in [11], 96.4%. Moreover, the growth is 100% in assay [18]; 102% in assay [12]; 104% in assay [13]; 104% in [17]; 93.5% in assay [14]; 93.8% in assay [15].

On to `CC(=O)O[C@H]1CC[C@H]2[C@@H]3CC[C@H]4CC=C(C)C[C@]4(C)[C@H]3CC[C@]12C`, for which the growth in assay [1] is 103%; in assay [2], 104%; in assay [4], 110%; in [5] it was 106%; in [6] it was 98.4%; in assay [16], 110%. Moreover, the growth in [7] was 99.3%; in [9], 116%; in assay [10], 50.7%; in [11], 108%; in assay [18] it was 109%; in assay [12], 92.1%. The growth in assay [13] is 107%; in [17], 102%; in assay [14], 109%; in [15], 100%.

On to `CC(=O)Nc1ccc(C=C2C(=O)NC(=O)NC2=O)cc1`, for which the growth in assay [1] was 101%; in assay [2] it was 104%; in assay [19] it was 91.5%; in [6], 109%; in [16], 84.2%; in [7], 93.3%. The growth in assay [8] was 115%; in assay [9] it was 106%; in assay [10], 97.5%; in [18] it was 98.3%; in assay [12] it was 107%; in [13] it was 107%. The growth in assay [17] was 125%; in assay [15], 94%.

Turning to `O=[N+]([O-])c1ccc2cnn(CSP(=S)(c3ccccc3)c3ccccc3)c2c1`, the growth in assay [1] is 77.4%; in assay [2], 92.9%; in assay [19], 65.7%; in assay [5], 55.3%; in [16], 70.6%; in [8], 56%. In addition, the growth in assay [10] was 81.5%; in [11], 45.9%; in [18], 52.3%; in assay [12] it was 96.7%; in [17] it was 71.6%; in [15], 26.8%.
